Assay results: PubChem BioAssay (NCI)
Compounds without any hit were thinned out: in the full panel of roughly 79,000, 15% have a hit. Cut-off read from the data, not from the text of the source: active = growth inhibition above about 70%; inactive = the rest.

Columns and labels:
[1] = NCI Yeast Anticancer Drug Screen. Data for the mec2-1 strain (AID 157); settings: S. cerevisiae mec2-1 strain, at 50.0 µM, stronger effect = higher value
How it was run: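 Compounds were applied to mec2-1 yeast cells. Their growth was then compared with that of vehicle-treated cultures to give growth inhibition.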

[2] = NCI Yeast Anticancer Drug Screen. Data for the sgs1 mgt1 strain (AID 161);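 note: 0% = growth of cultures given vehicle only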; settings: S. cerevisiae sgs1 mgt1 strain, at 50.0 µM, stronger effect = higher value
How it was run: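 Percent growth inhibition was derived by comparing compound-exposed mutant yeast with vehicle-exposed cultures. The strain carries alterations in DNA damage repair.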

[3] = NCI Yeast Anticancer Drug Screen. Data for the cln2 rad14 strain (AID 165);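 note: 0% = growth equal to vehicle treated cultures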; settings: S. cerevisiae cln2 rad14 strain, at 50.0 µM, stronger effect = higher value
How it was run: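 Strain: cln2 rad14 yeast, altered in cell cycle control and DNA damage repair. Read-out: growth inhibition vs vehicle.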

[4] = NCI Yeast Anticancer Drug Screen. Data for the bub3 strain (AID 167); settings: S. cerevisiae bub3 mutant strain, at 50.0 µM, stronger effect = higher value
How it was run: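 Compounds were applied to a genetically altered yeast strain carrying a cell-cycle control defect. Growth inhibition was scored against vehicle-treated controls.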

[5] = NCI Yeast Anticancer Drug Screen. Data for the mlh1 rad18 strain (AID 175); settings: S. cerevisiae mlh1 rad18 strain growth inhibition; at 50.0 µM; stronger effect = higher value
How it was run: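 A repair-deficient yeast strain is exposed to test compound, and growth is scored relative to vehicle-treated controls.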

Measured: growth inhibition

Cc1cc(CO)c(O)c(CO)c1
inactive: [1] -10.4% | [2] 0.1% | [3] -5.05% | [4] -10.5% | [5] 0.85%

Cc1ccc(C)c(CCO)c1
inactive: [1] -38.5% | [2] -30.5% | [3] -2.9% | [4] -21.4% | [5] -7.3%

O=C1NC(=O)C(c2ccccc2)O1 (stereo not drawn)
inactive: [1] -12.1% | [2] 1.15% | [3] 14.7% | [5] 10.8%

O=C1C=C[C@H](O)[C@@]2(CO)O[C@@H]12
inactive: [1] 0.85% | [3] -6.1% | [4] -13.7% | [5] 11.7%

O=C(O)C1CSC(c2ccccc2)N1 (stereo not drawn)
inactive: [1] -12.8% | [2] -4.35% | [3] 3% | [4] -5.55% | [5] 2.55%
